# Assay outcomes as filed in PubChem.
# In the library only some 7.5% were active in any assay of this set; here they are far more common.
# NPC1 promoter act = activates the NPC1 promoter; Huh7 NPC1 promoter luciferase reporter, 24 h; Potency, µM (titrated, usually from 9.22 µM), actives largely listed as activators; hit rate 2.4% among 320,000; further: nearly all actives have a fitted effect of over 60% in size
#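 Stable NPC1-promoter luciferase Huh7 line; cpd (DMSO) 24 h, 37 °C, 5% CO2; Amplite luciferase reagent 10 min RT; luminescence readout. qHTS format.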
# FLuc modulator = inhibits or activates purified firefly luciferase, miR-21 counter-screen; purified FLuc, Km substrates, luminescence inhibition; Potency, µM (titrated, usually from 57.5 µM), actives largely listed as inhibitors; hit rate 6.9% among 360,000; AID 588342; further: nearly all actives have a fitted effect of over 55% in size
# Target sequence (P08659 whole entry, looked up): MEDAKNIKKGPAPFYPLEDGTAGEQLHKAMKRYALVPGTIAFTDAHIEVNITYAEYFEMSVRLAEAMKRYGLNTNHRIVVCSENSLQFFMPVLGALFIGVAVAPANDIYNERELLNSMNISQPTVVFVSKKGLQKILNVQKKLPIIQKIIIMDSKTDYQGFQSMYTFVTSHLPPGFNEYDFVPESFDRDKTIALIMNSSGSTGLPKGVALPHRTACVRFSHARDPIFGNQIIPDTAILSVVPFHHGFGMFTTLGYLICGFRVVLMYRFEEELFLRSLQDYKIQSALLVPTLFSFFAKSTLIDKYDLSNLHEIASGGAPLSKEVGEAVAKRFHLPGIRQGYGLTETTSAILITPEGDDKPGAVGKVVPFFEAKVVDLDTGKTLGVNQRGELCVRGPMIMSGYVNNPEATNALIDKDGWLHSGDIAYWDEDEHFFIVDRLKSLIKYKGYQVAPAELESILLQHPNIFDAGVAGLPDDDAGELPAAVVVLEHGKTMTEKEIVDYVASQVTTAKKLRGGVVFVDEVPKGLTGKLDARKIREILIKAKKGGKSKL
#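 Purified P. pyralis luciferase (10nM final) with 10uM D-luciferin and 10uM ATP (Km levels) in 50mM Tris acetate pH 7.5, 10mM Mg acetate, 0.01% Tween-20, 0.05% BSA; qHTS 6-point titration, ~60 µM downward; luminescence read.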
# SMN2 splice up = increases expression of the SMN2 splice variant; HEK293 SMN2-luciferase splicing reporter, luminescence, 30-36 h; Potency, µM (doses to about 46.1 µM), hits mostly activators; hit rate 2.8% among 210,000; further: nearly all actives have a fitted effect of over 55% in size
#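 HEK293 cells carry an SMN2 minigene-luciferase reporter in which exon 7 inclusion puts luciferase in frame. Cells were seeded at 2000 cells/well, attached for 10-12 hours, then exposed to compounds for 30-36 hours at 37C before ONE-Glo luminescence.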
# ELG1 genotoxic = inducers of genotoxicity in HEK293T ELG1-luciferase cells; HEK293T ELG1-luciferase reporter, luminescence, 16 h; Potency, µM (doses to about 46 µM), hits mostly activators; hit rate 1.3% among 330,000; AID 504466; further: nearly all actives have a fitted effect of over 60% in size
#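 Genotoxic stress is detected as increased luminescence from luciferase-tagged ELG1 in HEK293T cells, measured with ONE-Glo after a 16 hr treatment at 37 °C.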
# Rab9 prom act = activates the Rab9 promoter; AID 485297; Huh7 Rab9 promoter-luciferase reporter, luminescence, 24 h; Potency, µM (titrated, usually from 9.22 µM), usual class: activators; hit rate 2.8% among 320,000; further: nearly all actives have a fitted effect of over 60% in size
#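 Quantitative HTS format; Huh7 Rab9-luciferase reporter cells (1500/well) receive compound 2 h post-plating, incubate 24 h at 37 °C, then get luciferase reagent for 10 min before luminescence reading.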
# Numbers stand for hits; . = inactive; ? = inconclusive; / = no result given; [ ] = another dose, or the depositor's remark. The call rests on the fitted dose curve; in most records, active means well fitted curve in the direction sought with a large enough effect; inconclusive means small, poorly fitted or top-dose-only effect, or another doubt; inactive means no such curve, though single readings can be large; an effect the other way counts as inactive or inconclusive.
SMILES,NPC1 promoter act,FLuc modulator,SMN2 splice up,ELG1 genotoxic,Rab9 prom act
O=C(Nc1ccc2nn(-c3ccccc3)nc2c1)c1cccnc1,3.5µM,?,.,.,?
NC(=O)C1CCN(C(=O)c2ccc(NC(=O)c3nsc4ccccc34)cc2)CC1,/,1.69µM,/,/,/
Cc1oc2ncn(C)c(=O)c2c1C(=O)NCCCN1CCCC(C)C1 (centres undefined),/,.,/,/,/
CC(=O)Nc1cccc(OCC(O)Cn2c(C)nc3ccccc32)c1 (centres undefined),.,.,.,.,.
CC(C)C(=O)Nc1nnc(NC(=S)Nc2ccccc2)s1,?,21µM,.,?,4.5µM
O=C(COc1ccc2c3c(c(=O)oc2c1)CCCC3)N1CCN(c2ccccc2)CC1,.,.,/,.,.
CC1CC2=C(NC(=S)NC2c2cccc(F)c2)/C(=C/c2cccc(F)c2)C1 (centres undefined),.,.,.,.,.
Cc1cccc(COc2ccc(/C=N/NC(=O)c3nnn(-c4nonc4N)c3CN3CCCCC3)cc2)c1,.,.,/,.,.
N/C(=N\OC(=O)Oc1ccccc1)c1ccc(Br)cc1,.,?,.,.,.
COc1ccc(C(=O)O/N=C(/c2ccccc2)c2ccncc2)cc1,.,?,/,?,.
Cc1ccc(NC(=O)CCc2c(C)nn(-c3ccc(N4CCCCC4)nn3)c2C)cc1F,2µM,3.4µM,/,?,4µM
COc1cccc(/C=N/NC(=O)C(C)Cn2cnc3ccccc32)c1 (centres undefined),.,15µM,/,.,.
COc1ccc(C(=O)Nc2ccc3cn[nH]c3c2)c(OC)c1,?,6.01µM,12.6µM,?,?
Cc1ccc(-c2nnc(N)s2)cc1,.,13µM,?,?,.
COc1cccc(/C=C2\SC(=S)N(C(C)C(=O)NC3C=CS(=O)(=O)C3)C2=O)c1 (centres undefined),.,?,/,.,.
COc1ccc(C2=C(C)C(=NCCCN3CCN(c4cc(Cl)ccc4C)CC3)NS2(=O)=O)cc1,/,.,/,/,/
Fc1ccccc1-c1cc2ccccc2cn1,?,4.8µM,/,?,.
O=C(Nc1cccc(-c2ccc(N3CCOCC3)nn2)c1)c1ccc(F)cc1F,2.8µM,1.1µM,/,?,2.8µM
O=c1c2ccccc2ncn1C1CCCCC1,/,.,.,/,/
COc1ccccc1N1CCN(C(=O)C2CCN(C(=O)c3cccc(Cl)c3)CC2)CC1,.,.,/,.,.
Cc1cc(-n2c(SCC(=O)NCc3ccccc3)nc3ccsc3c2=O)ccc1Cl,/,.,/,/,/
N/C(Cc1ccc(Cl)cc1Cl)=N\OC(=O)Cc1ccc(Cl)cc1,.,.,.[1.84 µM],.,.
CCOC(=O)c1c(C)c(C(=O)Nc2ccc3c(c2)OCCO3)c(C)n1C,.,?,?,.,.
COC(=O)c1cc(=O)[nH]c(SCc2cccc(C)c2)n1,.,.,.,.,.
CCc1ccc(-c2ccc(C(=O)Oc3ccc(Br)cc3)cc2)nc1,/,.,.,/,/
SMILES,NPC1 promoter act,FLuc modulator,SMN2 splice up,ELG1 genotoxic,Rab9 prom act
COc1cc(/C=N/NC(=O)C(N)=O)ccc1OC(=O)c1cccs1,.,.,.,.,.
Cc1ccc(OCC(=O)Nc2ccccc2[N+](=O)[O-])c(Br)c1,3.2µM,2.4µM,18µM,?,2.8µM
O=C1N=C(c2ccccc2)S/C1=C\c1cccs1,.,3.8µM,.,?,.
NS(=O)(=O)c1ccc(NC(CNS(=O)(=O)c2ccccc2)c2ccccc2)cc1 (centres undefined),.,.,.,.,.
CCOc1ccccc1CNC(=O)Cn1ncn2nc(-c3cccs3)cc2c1=O,/,.,/,/,/
CC(C)C(=O)Nc1ccc2c(c1)nc(CCN1CCN(C)CC1)n2C,.,.,.,.,.
O=C1c2ccccc2NC(c2ccc(-c3ccc(F)cc3)o2)N1O (centres undefined),2.8µM,?,/,?,.
C/C(N)=C(/C#N)C(=O)COC(=O)c1cc2c(s1)CCCC2,.,15µM,.,?,.
O=[N+]([O-])c1ccc2nc(NS(=O)(=O)c3ccccc3[N+](=O)[O-])sc2c1,?,11µM,/,.,.
CC(=O)N1CCc2cc(S(=O)(=O)NCCC(=O)Nc3ccc4c(c3)OCCO4)ccc21,.,15µM,?,?,.
COc1ccc(Nc2nnc(SCC3CCCO3)s2)cc1 (centres undefined),.,19µM,.,.,?
Cc1[nH]n(-c2ccccc2)c(=O)c1/C=N/Nc1nncc(-c2ccccc2)n1,.,13µM,.,?,.
CCn1c(C(=O)OC)cc2c1ccn2-c1ccc(F)cc1,?,9.5µM,16µM,16µM,?
COc1ccc(NC(=O)/C(C#N)=C\c2ccc(-c3cc(C(=O)O)ccc3C)o2)cc1,.,19µM,/,.,.
C=CCn1c(O)c(N=NC(=O)OC(C)(C)C)c2ccccc21,.,17µM,.,.,.
COC(=O)c1ccnc(SCC(=O)c2ccccc2)c1,3.2µM,3.8µM,?,15µM,2.8µM
Nc1[nH]n(-c2ccccc2)c(=O)c1N=Nc1ccc2c(c1)OCO2,3.5µM,2.4µM,/,?,3.2µM
COc1cccc(/C=N/Nc2nc(Nc3ccccc3)nc(-n3nc(C)cc3C)n2)c1O,.,6µM,.,.,.
CC(=O)Nc1ccc(NC(=O)CSc2nnc(-c3ccc4c(c3)OCO4)o2)cc1,/,/,/,.,/
O=C(Cc1cc(=O)[nH][nH]1)N/N=C/C(Cl)=C/c1ccccc1,.,24µM,?,.,.
O=C(N/N=C/C(Br)=C/c1ccccc1)c1ccccc1F,3.5µM,11µM,/,18µM,3.2µM
COc1ccc2c(CC(=O)N3CCc4ccccc43)coc2c1,2µM,3.38µM,15.8µM,?,3.16µM
O=C(O)c1ccc(Cl)c(NC(=S)NC(=O)c2cccc(COc3ccccc3)c2)c1,.,?,/,.,.
Cc1ccc2nc(-c3cccc(NC(=O)c4ccc(Br)o4)c3)oc2c1,/,2.7µM,.,/,/
CC(C)c1ccc(C(O)c2nc3ccccc3n2C)cc1 (centres undefined),.,.,/,.,.
SMILES,NPC1 promoter act,FLuc modulator,SMN2 splice up,ELG1 genotoxic,Rab9 prom act
C/C(=N/OC(=O)c1ccc(C(F)(F)F)cc1)c1oc(C)nc1C,.,12µM,/,.,.
COc1cccc(C(=O)Nc2nc3c(s2)CN(C)CC3)c1,?,19µM,.,.,?
O=C(NCc1cccnc1)c1c[nH]c2cc3c(cc2c1=O)OCCO3,.,6µM,.,?,.
CCCCNC(=S)NNC(=O)c1csc(CC)c1,.,.,.,.,.
c1ccc(COc2ccc(OCCOCCn3cncn3)cc2)cc1,1.4µM,8.5µM,8.9µM,5.2µM,1.3µM
CCOc1ccc(-c2nc(-c3ccccc3C)no2)cc1,0.63µM,1.1µM,1.6µM,0.73µM,0.45µM
Cc1ccc(F)cc1NC(=O)CSc1nc(-c2cccs2)cc(C(F)(F)F)n1,/,.,.,/,/
O=C(CSc1ccc2ccccc2n1)NC1CC1,.,.,/,?,.
CCCCCn1c(NC2CCCCC2)nc2c1c(=O)[nH]c(=O)n2C,.,.,/,.,.
O=C(N/N=C/c1c[nH]c2ccccc12)c1cccc(O)c1,.,10.7µM,/,.,.
Cc1ccc(S(=O)(=O)NCC(C)n2cncn2)cc1 (centres undefined),.,.,/,.,.
Cc1cccc(OC(=O)c2cc(-c3ccc4c(c3)OCCO4)on2)c1C,/,5.4µM,/,/,/
